Source: PubChem BioAssay
Entries with a potency or affinity are not part of this list. Inconclusive results are not listed. Active and inactive are the calls of the source. Unless noted, the rule behind the calls is not given here.

Legend:
[1] = RMG-1 ovarian cancer cell viability loss – cherry-pick, dose response (AID 687029;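 active = signal drop whose fitted half-maximal concentration is at most twice the top valid dose, in every test run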;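 note: cells exposed to compound for 96 hours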)
[2] = IOSE-T80 viability loss, PAX8-independent line – cell-based, cherry-pick, selectivity assay for PAX8 inhibitor project, dose response (AID 687032;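 active = fitted half-maximal concentration for viability loss no higher than twice the top valid dose, in every repeat run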;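 note: cells exposed to compound for 96 h before reading; 0% = neutral control wells and -100% = 2 µM mitoxantrone kill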)
[3] = CMV-driven luciferase expression suppression in HEK293 – cell-based, luminescence, dry powder, counter-screen for Pax8 inhibitor project, dose response (AID 743020;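 active = signal-lowering compounds whose fitted half-maximal concentration is at or below twice the top tested dose in every run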;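 note: HEK293 cells stably expressing the CMV luciferase reporter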)
[4] = general cell-killing toxicity readout – plate reader, dry powder samples, cytotoxicity control for PAX8 inhibitor project, dose response (AID 743021)
[5] = IGROV1 cell killing – plate reader, dry powder samples, PAX8 inhibitor project, dose response (AID 743043);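 note: more negative means fewer viable cells or more cytotoxicity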
[6] = OVCAR-3 cell viability loss – plate reader, dry powder samples, PAX8 inhibitor project, dose response (AID 743044); settings: max activity: at 35 µM, hits give low values unless noted
[7] = toxicity toward immortalized ovarian surface epithelium – cell-based, plate reader, dry powder samples, cytotoxicity control for PAX8 inhibitor project, dose response (AID 743045);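 note: 0% = neutral control median and -100% = positive control median; more negative values mean more cell killing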
[8] = A2780 cell killing – plate reader, dry powder samples, cytotoxicity control, dose response (AID 743046);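 note: 0% = neutral control wells and -100% = cytotoxic reference compound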

Measured: max activity

C[C@@H]1CCCCO[C@@H](CN(C)Cc2ccccc2)[C@@H](C)CN([C@@H](C)CO)C(=O)c2cc(NS(=O)(=O)c3ccc(Cl)cc3)ccc2O1
inactive: [1] | [2] | [3] | [4] | [5] | [6] 29.1% [at 0.26 µM, hits give low values] | [7]

C[C@@H]1CN([C@@H](C)CO)S(=O)(=O)c2ccc(C#C[C@@H](C)O)cc2O[C@@H]1CN(C)Cc1ccc(-c2ccccc2)cc1
inactive: [1] | [2] | [3] | [4] | [5] | [6] -11.9% [at 16 µM, hits give low values] | [7] | [8]

C[C@@H]1CCCCO[C@@H](CN(C)Cc2ccccc2)[C@H](C)CN([C@H](C)CO)C(=O)c2cc(NC(=O)Nc3ccc(C(F)(F)F)cc3)ccc2O1
inactive: [1] | [2] | [3] | [4] | [5] | [6] -20.2% [at 16 µM, hits give low values] | [7] | [8]

C[C@@H]1CN([C@@H](C)CO)C(=O)c2cc(NC(=O)Nc3ccc(C(F)(F)F)cc3)ccc2O[C@@H](C)CCCCO[C@H]1CN(C)C(=O)c1ccccc1
inactive: [1] | [2] | [3] | [4] | [5] | [6] 12.6% [at 0.26 µM, hits give low values] | [7]

CN1C(=O)c2cc(NC(=O)c3cccc(Cl)c3)ccc2OC[C@@H]2O[C@H](CC(=O)NC3CCCCC3)CC[C@@H]21
inactive: [1] | [2] | [3] | [4] | [5] | [6] -25.7% | [7]

CN1c2ccc(-c3ccccc3)cc2[C@@H]2[C@@H](CCN2C(=O)NC2CCCCC2)[C@@H]1CO
inactive: [1] | [2] | [3] | [4] | [5] | [6] 7.48% [at 0.26 µM, hits give low values] | [7] | [8]

CC(=O)N1CCN(c2ccc(NC(=O)c3ccc([N+](=O)[O-])o3)cc2Cl)CC1
inactive: [1] | [2] | [3] | [4]

Cc1[nH]nc2nc(SCC(=O)NC3CCCCC3)n(-c3ccc(Br)cc3)c(=N)c12
inactive: [1] | [2] | [3] | [4]

C[C@@H]1CCCCO[C@H](CN(C)Cc2ccc(C(F)(F)F)cc2)[C@@H](C)CN([C@@H](C)CO)C(=O)c2cc(NS(=O)(=O)c3ccccc3)ccc2O1
inactive: [1] | [2] | [3] | [4] | [5] | [6] -9.99% | [7] | [8]

COc1cccc(S(=O)(=O)N(C)C[C@@H]2Oc3cc(C4=CCCCC4)ccc3S(=O)(=O)N([C@@H](C)CO)C[C@H]2C)c1
inactive: [1] | [2] | [3] | [4] | [5] | [6] -34.5% [at 0.5 µM, hits give low values] | [7] | [8]

COc1ccc(CN(C)C[C@@H]2OCCCC[C@@H](C)Oc3ccc(NC(=O)Nc4ccc(C(F)(F)F)cc4)cc3C(=O)N([C@@H](C)CO)C[C@H]2C)cc1
inactive: [1] | [2] | [3] | [4] | [5] | [6] -5.22% [at 16 µM, hits give low values] | [7] | [8]

C[C@H](O)C#Cc1ccc2c(c1)O[C@H](CN(C)Cc1ccc(-c3ccccc3)cc1)[C@H](C)CN([C@@H](C)CO)S2(=O)=O
inactive: [1] | [2] | [3] | [4] | [5] | [6] 54.2% [at 0.5 µM, hits give low values] | [7] | [8]

O=C(C[C@H]1C[C@@H]2c3cc(NC(=O)Nc4ccc(C(F)(F)F)cc4)ccc3O[C@@H]2[C@@H](CO)O1)NCCc1ccccc1
inactive: [1] | [2] | [3] | [4] | [5] | [6] -7.36% [at 8 µM, hits give low values] | [7] | [8]

COc1ccc(CN(C)C[C@@H]2OCCCC[C@H](C)Oc3ccc(NC(=O)Nc4cccc5ccccc45)cc3C(=O)N([C@H](C)CO)C[C@H]2C)cc1
inactive: [1] | [2] | [3] | [4] | [5] | [6] -16.9% | [7] | [8]

C[C@H](O)C#Cc1ccc2c(c1)O[C@@H](CN(C)Cc1ccc(-c3ccccc3)cc1)[C@@H](C)CN([C@@H](C)CO)S2(=O)=O
inactive: [1] | [2] | [3] | [4] | [5] | [6] -22.5% | [7] | [8]

C[C@@H]1CN([C@@H](C)CO)C(=O)Cc2cc(NC(=O)Nc3ccc(C(F)(F)F)cc3)ccc2O[C@H]1CN(C)C(=O)Nc1ccc(C(F)(F)F)cc1
inactive: [1] | [2] | [3] | [4] | [5] | [6] -32.2% | [7] | [8]

C[C@@H]1CN([C@H](C)CO)C(=O)c2cc(NS(=O)(=O)c3ccccc3)ccc2O[C@@H](C)CCCCO[C@H]1CN(C)Cc1ccc(Cl)c(Cl)c1
inactive: [1] | [2] | [3] | [4] | [5] | [6] 22% [at 0.5 µM, hits give low values] | [7] | [8]

CCCC#Cc1ccc2c(c1)O[C@H](CN(C)Cc1ccccc1)[C@@H](C)CN([C@H](C)CO)S2(=O)=O
inactive: [1] | [2] | [3] | [4] | [5] | [6] 7.94% [at 1 µM, hits give low values] | [7] | [8]
